Shown are actives, neighbours in structure and some others; about 1.2% of the full set was active somewhere.
GSH bead fluor: GSH bead compound fluorescence profile; GSH beads flow cytometry, compound fluorescence 488/530 nm; hits give high values; fluorescence (KMESF) at 10 µM; 190,000 tested, 0.25% active; AID 1776; in the data active means fluorescence above about 89;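 further: glutathione beads carrying GST-tagged Bcl family fusion proteins plus one bare bead set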
Avidin fluor: compound fluoresces at 488/530 nm on avidin beads | compound fluorescence 488/530 nm, flow cytometry; hits give high values | fluorescence (KMESF) at 10 µM | 220,000 tested, 0.38% active | AID 1775; in the data active means fluorescence above about 47
RGS16-Gao HTS: modulates binding between human RGS16 and Galphao; O15492+P09471; bead-based flow cytometry RGS16-Galphao binding, fluorescence; actives lie on both sides; binding response (% of control), % at 10 µM; 220,000 tested, 0.38% active; AID 1441; call rule not given here;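 further: Galphao activated by GDP with aluminum fluoride before binding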
RGS7-Gao reg: regulators of human RGS7-Galphao interaction. P09471. Multiplexed bead flow cytometry, RGS7-Galphao binding; actives lie on both sides. binding response (% of control), % at 10 µM. 220,000 tested, 0.35% active. AID 1439; in the data active means binding response below about 49% or above about 150%; inconclusive means no clear call, values can overlap the other calls; inactive means in between;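 further: fluorescent Galphao held in activated GDP-AlF4 state binding bead-coupled RGS7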
Target sequence (P09471 whole entry, looked up): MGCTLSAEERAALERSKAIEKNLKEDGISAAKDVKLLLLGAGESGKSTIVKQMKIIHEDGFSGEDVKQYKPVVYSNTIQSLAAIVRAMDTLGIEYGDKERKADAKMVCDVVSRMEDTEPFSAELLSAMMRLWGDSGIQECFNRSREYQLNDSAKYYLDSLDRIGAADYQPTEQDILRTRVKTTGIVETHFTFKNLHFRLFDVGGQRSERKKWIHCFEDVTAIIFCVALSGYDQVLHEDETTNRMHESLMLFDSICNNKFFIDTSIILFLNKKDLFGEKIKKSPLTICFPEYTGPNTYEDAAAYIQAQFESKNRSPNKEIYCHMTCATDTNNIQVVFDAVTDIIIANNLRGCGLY
RGS4-Gao reg: human RGS4-Galphao interaction regulation; P09471; Multiplexed bead flow cytometry, RGS4-Galphao binding; actives lie on both sides; AID 1415; 220,000 tested, 0.33% active; binding response (% of control), % at 10 µM; in the data active means binding response below about 49% or above about 150%; inactive means in between;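 further: fluorescent Galphao activated with aluminum fluoride binding bead-coupled RGS4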
RGS8-Gao: modulates binding of RGS8 to human Galphao | 220,000 tested, 0.34% active | multiplexed bead flow cytometry; actives lie on both sides | response (percent of control binding), % at 10 µM | P09471; in the data active means response below about 60% or above about 140%; inactive means in between;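 further: Galphao activated as the GDP aluminium fluoride complex binding bead-coupled RGS8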
Hits are given with their value; n = inactive; u = inconclusive; x = not tested or not shown; ! = not confirmed by another sample; [ ] = dose if it differs, or a comment.

SMILES	GSH bead fluor	Avidin fluor	RGS16-Gao HTS	RGS7-Gao reg	RGS4-Gao reg	RGS8-Gao
Cc1nnc(-c2cnn(-c3ccccc3)c2N)n1Cc1ccncc1	n	78	n	n	n	n
CC1(C)CC(=O)C=C(Nc2ccccc2F)C1	267	n	n	n	n	n
CCOC(=O)C1CCCN(C(=O)COC(=O)C2=COCCO2)C1 (stereo not given)	n	71	n	n	n	n
Cn1ccnc1C(=O)c1cc(SCC(=O)NCc2ccccc2)nc2ccccc12	n	n	n	n	n	n
C=CCNC(=O)COC(=O)c1ccc(Sc2nncn2C)c([N+](=O)[O-])c1	n	86	n	n	n	n
CC(O)c1cccc(NC(=O)CCC(=O)O)c1 (stereo not given)	261	n	n	n	n	n
CCCCN=Cc1c(C)[nH]n(-c2ccccc2)c1=S	n	n	n	n	n	n
c1ccc(Nc2c(-c3ccco3)nc3ccccn23)cc1	n	n	n	n	n	n
O=C(Nc1ccccc1)Nc1ccccn1	n	68!	n	u	n	n
N#Cc1c(Cl)nsc1NC(=O)c1ccccc1	n	n	n	n	n	n
COCc1cc(CN2CCCC2)c(O)c2ncccc12	n	66	n	n	n	n
CCOc1ccc(NC(=O)N(C2CCCC2)C2CCN(C(C)=O)CC2)cc1	n	n	n	n	n	n
CCn1c(CC(=O)Nc2ccc(C)cc2)nnc1SCC(=O)NCCc1ccccc1	n	49	n	n	n	n
O=C(NC(Cc1ccccc1)C(=O)O)/C(=C/c1ccc(F)cc1)NC(=O)c1ccccc1 (stereo not given)	n	n	n	n	n	n
Cc1sc2cc3c(c(C(=O)c4ccccc4)[n+]2c1C)-c1cccc2cccc-3c12	n	n	n	n	n	n
CCCCOc1ccc(S(=O)(=O)Nc2ccc(NC(C)=O)cc2)cc1	129	n	n	n	n	n
O=C(NCc1ccc2c(c1)OCO2)c1ccc2c(c1)OCO2	x	n	n	u	n	n
Cc1cc(C)c2c3c(sc2n1)C(c1cccc(F)c1)C(C#N)=C(N)O3 (stereo not given)	n	n	n	n	n	n
CSc1cccc(NC(=S)N2CCC(N(C)C3CCCC3)CC2)c1	n	n	n	n	n	n
CCC(C)(C)NC(=O)CN(C(=O)c1snc(C(N)=O)c1N)c1ccc2c(c1)OCCO2	n	n	n	n	n	n
C=CCNc1nc(Nc2ccc(OC)cc2OC)nc(OCC)n1	n	75	n	n	n	n
CCOc1ccc2nc(SCC(=O)NCc3ccc(OC)c(OC)c3)[nH]c2c1	n	n	n	n	n	n
COC(=O)c1sccc1NC(=O)c1c(C)noc1C	n	n	n	n	n	n
CCc1nnc(NC(=O)CN2CCN(c3nc(-c4ccccc4)cs3)CC2)s1	n	47	n	n	n	n
COc1cc2[nH]c(=O)n(CCC(=O)NC3CCCC3)c(=O)c2cc1OC	n	68	n	n	n	n
SMILES	GSH bead fluor	Avidin fluor	RGS16-Gao HTS	RGS7-Gao reg	RGS4-Gao reg	RGS8-Gao
COc1cc(NC(=O)c2cccc(COCC(F)(F)C(F)F)c2)cc(OC)c1OC	n	n	n	n	n	n
CCCNc1[nH]c(=O)n(C)c(=O)c1N=O	n	69	n	n	n	n
CCN(CC)S(=O)(=O)c1ccc2[nH]c(=O)cc(C(=O)Nc3cccc(C(C)=O)c3)c2c1	n	n	n	u	n	n
CC(O)C1C(=O)OC2(C)CC(C)(C)NC(=S)N12 (stereo not given)	119	n	n	n	n	n
Cc1onc(-c2ccccc2)c1C(=O)N/N=C/C=C/c1ccccc1	x	n	n	u	n	n
Cc1ccc(S(=O)(=O)Nc2nc(C)cc(NN)n2)cc1	x	n	n	u	n	n
COc1ccccc1CNC(=O)C1CC(c2ccccc2[N+](=O)[O-])=NO1 (stereo not given)	n	49	n	n	n	n
COc1ccc(N(CC(=O)Nc2cc(C)on2)S(=O)(=O)c2ccc(Cl)cc2)cc1	250	n	n	n	n	n
NC(=O)c1ccc(N=Nc2c(-c3ccccc3)[nH]n(-c3ccccc3)c2=O)cc1	n	63	n	u	n	n
CN(C)CCCNC(=O)c1cc(S(=O)(=O)N2CCOCC2)ccc1F	n	n	n	n	166[activator]	142[activator]
